# Screens as filed in PubChem BioAssay.
# SARS PLP yeast = blocks SARS-CoV papain-like protease in a yeast assay; S. cerevisiae expressing SARS-CoV PLpro, growth rescue; Potency, µM (series often up to 32.9 µM), actives largely listed as activators; hit rate 0.19% among 330,000; AID 485353; calls by dose curve; also: nearly all actives have a fitted effect of over 55% in size
# Pf growth 48h = P. falciparum growth inhibition at 48 hours (one generation). Potency, µM (highest dose often 28.7 µM), actives largely listed as inhibitors. hit rate 5.9% among 310,000. P. falciparum luciferase growth in erythrocytes, 48 h
#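 Luminescence readout; reporter = integrated firefly luciferase in P. falciparum. RBC culture at 2% hematocrit, 0.1% parasitemia final, 37 C/5% CO2; decreased signal taken as growth inhibition.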
# Pf growth 96h = P. falciparum growth inhibition at 96 hour, primary screen for plastid delayed-death inhibitors | P. falciparum luciferase reporter growth, 96 h | Potency, µM (top dose mostly 28.7 µM), most hits filed as inhibitors | hit rate 6.9% among 320,000 | AID 504834
#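 Compounds incubated with erythrocytes infected by luciferase-expressing P. falciparum (2% hematocrit, 0.05% parasitemia final) for 96 hours, 37 C in 5% CO2. Growth inhibition scored as decreased luciferase luminescence.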
# AMA1 RON2 block = inhibitors of Plasmodium falciparum AMA1-RON2 interaction | hit rate 0.2% among 360,000 | AID 720542 | AlphaScreen AMA1-biotinylated RON2 peptide binding | Potency, µM (titrated, usually from 58.2 µM), most hits filed as inhibitors; also: nearly all actives have a fitted effect of over 45% in size
#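 AMA1 (3D7) with his tag at 25 nM final met compounds first, then biotinylated RON2 peptide at 25 nM; detection used donor plus acceptor beads, 10 µg/mL apiece, read by AlphaScreen after 30 min at room temperature.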
# Hits are given with their value; i = inactive; ? = inconclusive; nt = not tested or not shown; [ ] = another dose, or the depositor's remark. An excerpt weighted towards active compounds, which were near 9.4% of everything screened. Unless noted, calls follow the shape of the dose curve; as a rule, active = well fitted curve in the direction sought with a large enough effect; inconclusive = small, poorly fitted or top-dose-only effect, or another doubt; inactive = no such curve, though single readings can be large; an effect the other way counts as inactive or inconclusive.
SMILES,SARS PLP yeast,Pf growth 48h,Pf growth 96h,AMA1 RON2 block
COc1ccc(NC(=O)CSc2nnc(-c3ccccc3)n2Cc2ccco2)cc1OC,i,i,i,i
Cc1nn(Cc2ccc(Cl)c(Cl)c2)c(C)c1NC(=O)c1cc(CC(C)C)on1,i,?,0.329µM,i
O=C(Oc1cccc(C(=S)N2CCOCC2)c1)c1ccc([N+](=O)[O-])cc1,i,i,i,i
CCOc1ccc2nc(N/C(N)=N/C(=S)Nc3ccc(OC)cc3)nc(C)c2c1,i,4.15µM,?,i
COc1cc(Br)c(CCNC(=O)c2ccco2)cc1OC,i,5.22µM,?,i
NC(=O)c1ccc(NC(=O)COC(=O)CCC(=O)c2ccc(Cl)cc2)cc1,i,i,i,i
Cc1ccc(N=Cc2c(O)n(-c3cc(Cl)ccc3N3CCOCC3)c(=O)c3ccccc23)cc1C,i,2.6µM,nt,i
CCOC(=O)Nc1ccc2c(c1)C(=NO)c1ccccc1-2,nt,nt,nt,i
Cc1cc(C)c(S(=O)(=O)Nc2ccc(-c3cn4ccccc4n3)cc2)c(C)c1,i,15µM,nt,i
Cc1nc2cc(C(=O)O)ccc2n1-c1ccccc1,i,nt,?,i
CCOC(=O)c1c(C)oc2ccc(O)c(CN3CCCCC3)c12,i,12µM,i,i
COc1ccc(S(=O)(=O)n2nc(OC(=O)C3CCCCC3)cc2N)cc1,i,i,i,i
CCCCc1cc(C)c(S(=O)(=O)c2ccccc2C)c(=O)[nH]1,i,i,i,i
Cn1c(=O)[nH]c(=O)c2c1nc(N1CCCCC1)n2CC(O)COc1ccc([N+](=O)[O-])cc1 (centres undefined),i,i,9.28µM,i
CCOC(=O)c1sc(NC(=O)C(CC)Sc2nc3ccccc3[nH]2)nc1C (centres undefined),nt,nt,nt,i
COc1cnc(-c2ccccn2)nc1Oc1ccccc1,i,12µM,?,i
COc1ccc(N(C(=O)Cn2nnc3ccccc32)C2(C(=O)NC3CCCC3)CCCCC2)cc1,i,13.1µM,13.1µM,i
Cc1noc(/C=C/N(C)C)c1S(=O)(=O)N1CCN(c2ccc(F)cc2)CC1,i,i,?,i
Clc1ccccc1Nc1c2c(nc3ncnn13)CCC2,i,11.7µM,3.29µM,i
CC(Oc1ccc(Cl)cc1Cl)C(=O)NNC(=O)c1cccnc1 (centres undefined),i,i,i,i
CC(=O)Nc1ccc(C(=O)OCC(=O)Nc2ccc(Cl)cc2C(=O)c2ccccc2)cc1,i,i,i,i
O=C(Nc1ccccc1)c1ccccc1Oc1ccc(C(F)(F)F)cc1[N+](=O)[O-],i,i,i,i[2.32 µM]
CCOC(=O)C1CCCN(C(=O)CN2C(=O)C(CC)Oc3ccc(C)cc32)C1 (centres undefined),i,i,13µM,i
Cc1ccc(C(=O)Nc2cc(Cl)ccc2Oc2ccccc2)cc1[N+](=O)[O-],i,13µM,?,i
Cc1cc[n+]2cc(-c3cccc([N+](=O)[O-])c3)c(-c3cccc([N+](=O)[O-])c3)cc2c1,i,0.83µM,0.15µM,i
SMILES,SARS PLP yeast,Pf growth 48h,Pf growth 96h,AMA1 RON2 block
Cn1ncc([N+](=O)[O-])c1C(=O)Nc1ccc(-c2nc3ccccc3[nH]2)cc1,i,?,?,i
O=c1[nH]nc(C(F)(F)F)c2nnn(Cc3ccccc3Cl)c12,i,i,i,i
CSc1ccc(CN2CCC(C)(Oc3ccc(CC#N)cc3)C2)cc1 (centres undefined),nt,nt,nt,i
Cc1ccc(C)c(NC(=O)CCN2CC(C)CC(C)C2)c1 (centres undefined),i,i,?,i
Cc1nc2c(C)cccc2cc1C(=O)N/N=C/c1cccc([N+](=O)[O-])c1,i,i,i,i
O=C(COC(=O)c1ccc2c(c1)OCO2)Nc1ccccc1Cl,i,i,?,i
O=C(Nc1ccnn1C1CCN(C(=O)c2cc(Cl)ccc2F)CC1)C1CCOC1 (centres undefined),i,i,?,i
OC(COCC1COc2ccccc2O1)CN1CCN(c2ccccc2F)CC1 (centres undefined),i,i,7.4µM,i
CCN(CCn1cccn1)C(=O)CCc1nnc(C2CCCCC2)o1,i,i,i,i
CCOc1cc(C2CC(=O)NC3=C2C(=O)C(C(=O)OC)C(C)C3)cc(Br)c1O (centres undefined),i,1.5µM,i,i
CCC/C(O)=C1\C(=O)CC(c2ccccc2)CC1=NCCc1c(C)[nH]c2ccc(C)cc12 (centres undefined),i,1.9µM,?,i
O=C(Oc1cccc(OC(=O)c2ccco2)c1)c1ccco1,i,i,15µM,i
O=C(OCC(=O)N1CCc2ccccc2C1)c1cccs1,i,1.5µM,i,i
CNC(=O)c1ccccc1NC(=O)c1cccc(S(=O)(=O)N2CCCCC2)c1,i,?,2.9µM,i
Cc1ccc(CN2CC(C(=O)N(Cc3nnc(-c4ccccc4Cl)o3)C3CC3)CC2=O)cc1 (centres undefined),i,?,?,i
O=C(c1ccc(C(F)(F)F)cc1)C1CCCN(C(=O)c2cnccn2)C1 (centres undefined),i,i,?,i
CC(=O)/C(=N\Nc1ccc(Cl)cc1)Sc1nnc(-c2ccccc2)n1-c1ccccc1,i,i,15µM,i
CNNC(=S)Nc1ccc(Cl)cc1,i,i,i,i
Cc1cc(C(C)(C)C)cc(C)c1CCNC(=O)c1c(C)noc1C,i,13µM,8.3µM,i
Cc1ccc(C(=O)NCCn2cc(SCC(=O)Nc3nnc(C)s3)c3ccccc32)cc1,i,nt,4.1µM,i
CC(=O)c1cccc(Nc2c3c(nc4ccccc24)CCC3)c1,i,?,i,i
CN(C)c1nc(N)nc(Nc2ccccc2C#N)n1,i,i,13.1µM,i
CCCCn1c(=N)n(CC(=O)c2ccc([N+](=O)[O-])cc2)c2ccccc21,i,i,i,nt
O=C(COc1ccc2c(c1)OCO2)Nc1nncs1,i,i,i,i
OCCC1CN(Cc2ccc(-n3cccn3)cc2)CCN1Cc1ccccc1 (centres undefined),i,i,8.3µM,i
SMILES,SARS PLP yeast,Pf growth 48h,Pf growth 96h,AMA1 RON2 block
CCOC(=O)C1=C(C)NC(C)=C(C(=O)OCC)C1C(=O)OCC(=O)c1ccc2c(c1)OCCO2,i,?,i,i
CSc1ncc(CN2CCc3c([nH]c4ccccc34)C2c2cccc(O)c2)cn1 (centres undefined),i,4.1µM,i,i
Cc1c(C(=O)NC2CCCc3ccccc32)oc2ccc(S(=O)(=O)N3CCCC3)cc12 (centres undefined),i,?,nt,i
O=C(Nc1ccccc1N1CCCCC1)c1ccc(F)c(S(=O)(=O)N2CCOCC2)c1,i,13µM,?,i
CCNc1nc(NCc2ccccc2)nc(Oc2ccc(=O)[nH]n2)n1,i,1µM,i,i
COc1ccccc1CNC(=O)c1cccc(-c2ccc(C)c3ccccc23)n1,i,?,15µM,nt
CC(C)CN1CN(Cc2ccco2)CNC1=S,i,i,i,i
CCC(c1nnnn1C1CCCCC1)N(Cc1ccco1)Cc1cc2ccc(OC)cc2[nH]c1=O (centres undefined),i,7.4µM,i,i
c1ccc(CSC2=NNC(c3ccccn3)S2)cc1 (centres undefined),?,2.1µM,?,i
